Data reported in PubChem BioAssay (Tox21).
Several values for one entry are separate records, joined by “and”; a condition that tells them apart may be missing. Equal entries are not always repeated. Records with an inconclusive call do not appear. Activity calls are given as the source filed them. Unless noted, calls come from the whole dose curve; as a rule, active = well fitted curve in the direction sought with a large enough effect in the repeat runs; inconclusive = weak or mixed curves; inactive = no such curve, though single readings can be large; an effect the other way counts as inactive or inconclusive.

What was measured:
[1] = qHTS assay to identify small molecule antagonists of the glucocorticoid receptor (GR) signaling pathway - cell viability counter screen (AID 720693); note: % is set by controls: 0 for no effect and ±100 for the full control effect; nearly all actives have a fitted effect of over 55% in size
[2] = qHTS assay for identifying genotoxic compounds that show differential cytotoxicity against isogenic chicken DT40 cell lines with known DNA damage response pathways - wild type cell line (AID 743012); note: nearly all actives have a fitted effect of over 60% in size; note: potency is the fitted concentration of half-maximal effect
Outline: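 Luminescent ATP viability signal (CellTiter-Glo, 30 min RT) recorded after wild type DT40 cells were incubated with compounds for 40 h at 37 C/5% CO2.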

[3] = qHTS assay for identifying genotoxic compounds that show differential cytotoxicity against isogenic chicken DT40 cell lines with known DNA damage response pathways - Rev3 mutant cell line (AID 743014); note: nearly all actives have a fitted effect of over 55% in size; note: potency is the fitted concentration of half-maximal effect
[4] = qHTS assay for identifying genotoxic compounds that show differential cytotoxicity against isogenic chicken DT40 cell lines with known DNA damage response pathways - Rad54/Ku70 mutant cell line (AID 743015); note: nearly all actives have a fitted effect of over 60% in size; note: potency is the fitted concentration of half-maximal effect
[5] = biological target: Androgen receptor (Homo sapiens) (UniProt P10275); assay: qHTS assay to identify small molecule antagonists of the androgen receptor (AR) signaling pathway (AID 743035; active = well fitted inhibition curve with a large enough effect in the signal ratio in the repeat runs, not every such curve was filed as active; the % refers to the signal ratio; note: potency is the fitted concentration of half-maximal effect)
Outline: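 Quantitative HTS of the Tox21 10K library used HEK293 AR-UAS-bla cells stimulated with R1881 alongside compound for 16 h at 37C, followed by beta-lactamase FRET detection (LiveBLAzer B/G, 2 h, RT).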

[6] = biological target: Androgen receptor (Homo sapiens) (UniProt P10275); assay: qHTS assay to identify small molecule agonists of the androgen receptor (AR) signaling pathway using the MDA cell line (AID 743040; note: % is set by controls: 0 for no effect and ±100 for the full control effect; nearly all actives have a fitted effect of over 20% in size)
Outline: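 Luciferase agonist assay: 16 h compound exposure at 37C without CO2 in MDA-kb2 AR-luc cells, whose MMTV promoter responds to both AR and GR. Luminescence measured after 30 min room-temperature incubation with ONE-Glo.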

[7] = qHTS assay to identify small molecule antagonists of the androgen receptor (AR) signaling pathway using the MDA cell line - cell viability counter screen (AID 743041; note: nearly all actives have a fitted effect of over 45% in size; note: potency is the fitted concentration of half-maximal effect)
Outline: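 Viability read by CellTiter-Fluor fluorescence in the same wells as the antagonist screen, added after 15.5 h of a 16 h, 37C exposure. Human breast carcinoma MDA-kb2 AR-luc cells, compounds co-dosed with agonist R1881.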

[8] = qHTS assay to identify small molecule antagonists of the thyroid receptor (TR) signaling pathway - cell viability counter screen (AID 743064); note: nearly all actives have a fitted effect of over 50% in size; note: potency is the fitted concentration of half-maximal effect
Outline: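 CellTiter-Fluor readout, 30 min at 37 °C/5% CO2, following 23.5 h incubation of GH3.TRE-Luc cells with test compound and 1 nM T3 (final).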

[9] = qHTS assay to identify small molecule antagonists of the thyroid receptor (TR) signaling pathway (AID 743065); note: nearly all actives have a fitted effect of over 55% in size; note: potency is the fitted concentration of half-maximal effect
Outline: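 Antagonism measured as loss of luciferase signal in GH3 cells stably carrying a TRE-luciferase reporter, co-treated with compound and T3 (1 nM final) for 23.5 h at 37 C. Viability was read in the same well by CellTiter-Fluor.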

[10] = biological target: Estrogen receptor (Homo sapiens) (UniProt P03372); assay: qHTS assay to identify small molecule antagonists of the estrogen receptor alpha (ER-alpha) signaling pathway (AID 743069; active = well fitted curve in the direction sought with a large enough effect in the signal ratio in the repeat runs, not every such curve was filed as active; the % refers to the signal ratio; note: % is set by controls: 0 for no effect and ±100 for the full control effect)
Outline: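 Antagonist mode: compounds in DMSO were co-added with 17beta-estradiol to ER-alpha-bla HEK293 cells (2% charcoal-stripped serum) and left 18 h at 37C. Reporter inhibition was measured as FRET fluorescence after 2 h LiveBLAzer substrate at room temperature.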

[11] = qHTS assay to identify small molecule antagonists of the estrogen receptor alpha (ER-alpha) signaling pathway - cell viability counter screen (AID 743074; calls by dose curve;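 note: HEK293 cells carrying ER-alpha-UAS-bla reporter stimulated with 17beta-estradiol; % is set by controls: 0 for no effect and ±100 for the full control effect; nearly all actives have a fitted effect of over 45% in size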)
Aromatase (Homo sapiens) = Aromatase (Homo sapiens) (UniProt P11511); assay: qHTS assay to identify aromatase inhibitors (AID 743083); note: % is set by controls: 0 for no effect and ±100 for the full control effect; nearly all actives have a fitted effect of over 55% in size
[12] = qHTS assay to identify small molecule antagonists of the androgen receptor (AR) signaling pathway - cell viability counter screen (AID 743033; note: % is set by controls: 0 for no effect and ±100 for the full control effect; nearly all actives have a fitted effect of over 45% in size)
[13] = test system: thyroid hormone receptor (rat, GH3 cells); assay: qHTS assay to identify small molecule agonists of the thyroid receptor (TR) signaling pathway (AID 743066; calls by dose curve; note: % is set by controls: 0 for no effect and ±100 for the full control effect)
[14] = biological target: Estrogen receptor (Homo sapiens) (UniProt P03372); assay: qHTS assay to identify small molecule agonists of the estrogen receptor alpha (ER-alpha) signaling pathway (AID 743075; calls by dose curve;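 note: HEK293 GripTite cells with ER-alpha and UAS-driven beta-lactamase reporter; % is set by controls: 0 for no effect and ±100 for the full control effect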)
[15] = biological target: Estrogen receptor (Homo sapiens) (UniProt P03372); assay: qHTS assay to identify small molecule agonists of the estrogen receptor alpha (ER-alpha) signaling pathway using the BG1 cell line (AID 743079); conditions: BG1Luc4E2 cells, ERE-luciferase agonist, 22 h; note: % is set by controls: 0 for no effect and ±100 for the full control effect; nearly all actives have a fitted effect of over 20% in size
[16] = qHTS assay to identify small molecule antagonists of the estrogen receptor alpha (ER-alpha) signaling pathway using the BG1 cell line (AID 743080; calls by dose curve;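 note: BG1 cells stimulated with 17beta-estradiol alongside compound; % is set by controls: 0 for no effect and ±100 for the full control effect; nearly all actives have a fitted effect of over 25% in size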)
Outline: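 After 5 days in phenol-red-free 10% charcoal-stripped FBS medium, BG1-Luc-4E2 cells were seeded, left 24 h at 37 C, co-treated with compounds and 17beta-estradiol for 21.5 h, then assayed for viability and luciferase.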

[17] = qHTS assay to identify small molecule antagonists of the estrogen receptor alpha (ER-alpha) signaling pathway using the BG1 cell line - cell viability counter screen (AID 743081);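 note: compound given together with 17beta-estradiol as the ER stimulus; % is set by controls: 0 for no effect and ±100 for the full control effect; nearly all actives have a fitted effect of over 45% in size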
[18] = qHTS assay to identify aromatase inhibitors - cell viability counter screen (AID 743084)
[19] = biological target: Androgen receptor (Homo sapiens) (UniProt P10275); assay: qHTS assay to identify small molecule agonists of the androgen receptor (AR) signaling pathway (AID 743036; active = well fitted activation curve with a large enough effect in the signal ratio in the repeat runs, with a control signal flat, not every such curve was filed as active; the % refers to the signal ratio; note: % is set by controls: 0 for no effect and ±100 for the full control effect)
Outline: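 Following a 4 h settling period, AR-UAS-bla HEK293 cells were dosed with compounds for 16 h at 37C. A 2 h room-temperature incubation with LiveBLAzer B/G FRET substrate preceded the fluorescence measurement.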

Sequence of Aromatase (Homo sapiens) (P11511 whole entry, looked up): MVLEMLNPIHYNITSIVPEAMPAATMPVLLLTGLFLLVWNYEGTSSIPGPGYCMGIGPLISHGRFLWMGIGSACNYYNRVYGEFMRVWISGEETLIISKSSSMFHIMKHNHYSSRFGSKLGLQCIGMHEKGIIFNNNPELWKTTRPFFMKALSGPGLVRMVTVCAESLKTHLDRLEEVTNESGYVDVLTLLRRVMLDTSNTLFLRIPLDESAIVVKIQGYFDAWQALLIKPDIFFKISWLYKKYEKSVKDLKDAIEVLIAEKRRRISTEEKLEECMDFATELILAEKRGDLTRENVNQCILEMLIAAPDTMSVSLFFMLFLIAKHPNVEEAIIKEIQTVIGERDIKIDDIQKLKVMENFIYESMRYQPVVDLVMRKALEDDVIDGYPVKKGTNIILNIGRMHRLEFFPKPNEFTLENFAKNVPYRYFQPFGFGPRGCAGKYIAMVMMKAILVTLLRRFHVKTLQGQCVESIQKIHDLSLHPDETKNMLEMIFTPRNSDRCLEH
Sequence of Estrogen receptor (Homo sapiens) (P03372 whole entry, looked up): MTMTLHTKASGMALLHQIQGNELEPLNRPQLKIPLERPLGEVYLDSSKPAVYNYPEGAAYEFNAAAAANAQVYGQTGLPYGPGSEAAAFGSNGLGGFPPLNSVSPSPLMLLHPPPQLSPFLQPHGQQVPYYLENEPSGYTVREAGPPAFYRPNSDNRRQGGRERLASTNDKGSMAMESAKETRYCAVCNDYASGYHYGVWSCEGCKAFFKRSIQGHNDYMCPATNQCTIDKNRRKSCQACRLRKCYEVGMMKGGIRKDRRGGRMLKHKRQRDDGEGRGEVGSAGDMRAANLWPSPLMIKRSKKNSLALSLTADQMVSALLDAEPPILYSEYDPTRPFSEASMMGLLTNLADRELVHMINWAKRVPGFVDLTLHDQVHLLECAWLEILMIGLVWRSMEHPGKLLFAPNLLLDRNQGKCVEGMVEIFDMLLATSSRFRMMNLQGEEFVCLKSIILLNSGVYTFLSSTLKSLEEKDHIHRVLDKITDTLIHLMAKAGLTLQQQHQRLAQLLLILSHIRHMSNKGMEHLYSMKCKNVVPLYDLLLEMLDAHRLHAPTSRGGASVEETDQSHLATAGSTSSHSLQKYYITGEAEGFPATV
Sequence of Androgen receptor (Homo sapiens) (P10275 whole entry, looked up): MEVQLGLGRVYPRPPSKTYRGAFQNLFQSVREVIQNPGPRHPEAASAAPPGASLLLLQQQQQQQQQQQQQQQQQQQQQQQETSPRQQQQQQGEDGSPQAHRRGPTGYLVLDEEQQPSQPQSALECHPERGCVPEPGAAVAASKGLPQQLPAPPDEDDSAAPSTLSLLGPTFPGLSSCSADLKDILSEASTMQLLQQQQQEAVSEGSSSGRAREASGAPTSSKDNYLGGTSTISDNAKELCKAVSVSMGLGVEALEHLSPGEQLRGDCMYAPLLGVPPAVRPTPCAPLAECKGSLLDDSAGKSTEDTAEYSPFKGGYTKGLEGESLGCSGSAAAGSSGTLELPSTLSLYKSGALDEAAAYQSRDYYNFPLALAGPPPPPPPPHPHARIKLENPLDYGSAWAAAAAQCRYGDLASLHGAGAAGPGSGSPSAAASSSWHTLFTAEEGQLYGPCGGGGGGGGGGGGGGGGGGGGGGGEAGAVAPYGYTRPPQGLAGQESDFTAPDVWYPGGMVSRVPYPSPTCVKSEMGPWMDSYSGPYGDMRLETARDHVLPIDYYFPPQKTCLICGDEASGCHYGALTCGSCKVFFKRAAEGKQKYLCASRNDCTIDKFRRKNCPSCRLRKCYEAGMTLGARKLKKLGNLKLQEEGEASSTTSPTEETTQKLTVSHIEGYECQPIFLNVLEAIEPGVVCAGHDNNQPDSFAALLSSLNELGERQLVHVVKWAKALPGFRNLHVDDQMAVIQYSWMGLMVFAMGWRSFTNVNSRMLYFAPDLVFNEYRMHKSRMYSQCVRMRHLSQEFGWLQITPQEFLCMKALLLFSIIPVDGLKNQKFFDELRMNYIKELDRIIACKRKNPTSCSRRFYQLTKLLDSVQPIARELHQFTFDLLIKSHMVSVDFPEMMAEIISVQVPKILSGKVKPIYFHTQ

Cc1ccc(S(=O)(=O)N[C@@H](CCCCN)C(=O)CCl)cc1
active: Potency [2] 5.96 µM | Potency [3] 10.6 µM | Potency [4] 10.6 µM | Potency [5] 21.3 µM | Potency [7] 21.1 µM | Potency [8] 16.8 µM | Potency [9] 13.3 µM
inactive: Potency [1] | outcome [6] | Potency [10] | Potency [11] | Potency (Aromatase (Homo sapiens))

C=C1C[C@@H]2[C@H](CC[C@]3(C)C(=O)CC[C@@H]23)[C@@]2(C)C=CC(=O)C=C12
inactive: Potency [1] | Potency [7] | Potency [8]
active: Potency [2] 7.5 µM | Potency [3] 11.9 µM | Potency [4] 13.3 µM

ClCC1CO1 (stereo not drawn)
inactive: Potency [1] | Potency [2] | Potency [4] | Potency [12] | Potency [8] | Potency [9] | Potency [13] | Potency [11] | Potency [14] | activation ([15]; at 70.3 µM (top of the series)) -1.3% and 13.9% | Potency [16] | Potency [17] | Potency (Aromatase (Homo sapiens)) | Potency [18]

CCCC(C)C1(CC)C(=O)N=C(S)NC1=O (stereo not drawn)
inactive: Potency [1] | Potency [2] | Potency [4] | Potency [12] | Potency [7] | Potency [8] | Potency [9] | Potency [13] | Potency [11] | Potency [17] | Potency (Aromatase (Homo sapiens)) | Potency [18]

CCCCCCC(=O)CCCCCC/C=C/C[C@@H](O)[C@H](O)[C@@](N)(CO)C(=O)O
inactive: Potency [1] | Potency [12] | Potency [8] | Potency [9] | Potency [13] | Potency [10] | Potency [11] | Potency [14] | activation ([15]; at 70.3 µM (top of the series)) -8.98% and -0.434% | Potency [16] | Potency [17] | Potency (Aromatase (Homo sapiens)) | Potency [18]
active: Potency [2] 23.7 nM and 10.6 nM | Potency [4] 26.6 nM and 13.3 nM

CC(=O)OCC1=C(C(=O)O)N2C(=O)[C@@H](N)[C@H]2SC1
inactive: Potency [1] | Potency [2] | Potency [4] | Potency [12] | Potency [7] | Potency [8] | Potency [9] | Potency [13] | Potency [11] | Potency [17] | Potency (Aromatase (Homo sapiens)) | Potency [18]

Cl/C=C/CCl
inactive: Potency [1] | Potency [2] | Potency [4] | Potency [12] | Potency [7] | Potency [8] | Potency [9] | Potency [13] | Potency [11] | Potency [17] | Potency (Aromatase (Homo sapiens)) | Potency [18]

COP(=O)(OC)O/C(C)=C/C(=O)N(C)C
inactive: Potency [1] | Potency [2] | Potency [4] | Potency [12] | Potency [7] | Potency [8] | Potency [9] | Potency [13] | Potency [10] | Potency [11] | Potency [14] | activation ([15]; at 95 µM (top of the series)) -7.62% | Potency [16] | Potency [17] | Potency (Aromatase (Homo sapiens)) | Potency [18]

N#CN=C1SCCN1Cc1ccc(Cl)nc1
inactive: Potency [1] | Potency [2] | Potency [3] | Potency [12] | Potency [7] | Potency [9] | Potency [13] | Potency [14] | activation ([15]; at 70.3 µM (top of the series)) -2.73% | Potency [16] | Potency [17] | Potency (Aromatase (Homo sapiens)) | Potency [18]

CC(Cc1ccccc1)NCCn1cnc2c1c(=O)n(C)c(=O)n2C (stereo not drawn)
inactive: Potency [1] | Potency [3] | Potency [12] | Potency [7] | Potency [9] | Potency [13] | Potency [14] | activation ([15]; at 70.3 µM (top of the series)) -17.2% | Potency [17] | Potency (Aromatase (Homo sapiens))
active: Potency [2] 67.7 µM

CCC1(CC)C(=O)C=CNC1=O
inactive: Potency [1] | Potency [2] | Potency [4] | Potency [12] | Potency [8] | Potency [9] | Potency [13] | Potency [10] | Potency [11] | Potency [14] | activation ([15]; at 70.3 µM (top of the series)) 10.4% | Potency [16] | Potency [17] | Potency (Aromatase (Homo sapiens)) | Potency [18]

COC1=CC(=O)O[C@@H](/C=C/c2ccccc2)C1
inactive: Potency [1] | Potency [2] | Potency [4] | Potency [12] | Potency [7] | Potency [9] | Potency [13] | Potency [17] | Potency (Aromatase (Homo sapiens)) | Potency [18]

O=C(Cl)/C=C/C(=O)Cl
inactive: Potency [1] | Potency [2] | Potency [4] | Potency [12] | outcome [19] | outcome [6] | Potency [7] | Potency [9] | Potency [13] | Potency [10] | Potency [14] | activation ([15]; at 95 µM (top of the series)) 5.56% | Potency [16] | Potency [17] | Potency (Aromatase (Homo sapiens)) | Potency [18]

c1ccc2c(c1)CCNC2
inactive: Potency [1] | Potency [2] | Potency [4] | Potency [12] | Potency [7] | Potency [8] | Potency [11] | Potency [17] | Potency (Aromatase (Homo sapiens)) | Potency [18]

NC(=O)CS(=O)C(c1ccccc1)c1ccccc1 (stereo not drawn)
inactive: Potency [1] | Potency [2] | Potency [4] | Potency [12] | Potency [8] | Potency [9] | Potency [13] | Potency [10] | Potency [11] | Potency [14] | activation ([15]; at 70.3 µM (top of the series)) -2.29% | Potency [16] | Potency [17] | Potency (Aromatase (Homo sapiens))
